Screen size: about 5,500 compounds; about 2,000 (36%) were called active. Inconclusive results (about 18%) are left out. No stated cut-off is given here; in the data, active means normalized growth mostly below about 0.91 (no sharp cut-off); inconclusive means no clear call, values can overlap the other calls; inactive means mostly above about 0.92. The list shows a part of the results.
Assay: chemical genetic growth profiling, strain panel (AID 1159580);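 further: tested at 20 µM; growth read once vehicle control cultures reached saturation at 30 °C; 1 = growth at the plate median or of vehicle wells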
Settings: growth OD

Measured: normalized growth

CC(=O)C1CCC2C3CCC4C[C@H](O)CCC4(C)C3C[C@H](O)C12C (some centres not stated)
inactive: S. cerevisiae deletion strains, locus YJL187C, strain SWE1, stronger effect = lower value 0.965 | S. cerevisiae deletion strains, locus YJR066W, strain TOR1, stronger effect = lower value 0.923 | S. cerevisiae deletion strains, locus YKL009W, strain mrt4, stronger effect = lower value 1.02 | S. cerevisiae deletion strains, locus YKL068W, stronger effect = lower value 0.992 | S. cerevisiae deletion strains, locus YKL085W, strain MDH1 (second series), stronger effect = lower value 0.987 | S. cerevisiae deletion strains, locus YKL085W, strain MDH1, stronger effect = lower value 0.987 | S. cerevisiae deletion strains, locus YKL160W, strain elf1, stronger effect = lower value 0.964 | S. cerevisiae deletion strains, locus YKR001C, strain vps1, stronger effect = lower value 1.04 | S. cerevisiae deletion strains, locus YKR026C, strain gcn3, stronger effect = lower value 0.962 | S. cerevisiae deletion strains, locus YKR091W, strain srl3, stronger effect = lower value 0.972 | S. cerevisiae deletion strains, locus YLL001W, strain dnm1, stronger effect = lower value 0.98 | S. cerevisiae deletion strains, locus YLL026W, stronger effect = lower value 0.968 | S. cerevisiae deletion strains, locus YLL041C, strain sdh2, stronger effect = lower value 0.963 | S. cerevisiae deletion strains, locus YLR027C, strain aat2, stronger effect = lower value 0.985 | S. cerevisiae deletion strains, locus YLR039C, strain RIC1, stronger effect = lower value 1.21 | S. cerevisiae deletion strains, locus YLR058C, strain SHM2, stronger effect = lower value 1.05 | S. cerevisiae deletion strains, locus YLR102C, strain apc9, stronger effect = lower value 1.01 | S. cerevisiae deletion strains, locus YLR113W, strain HOG1, stronger effect = lower value 1.12 | S. cerevisiae deletion strains, locus YLR221C, strain rsa3, stronger effect = lower value 0.984 | S. cerevisiae deletion strains, locus YLR258W, strain gsy2, stronger effect = lower value 0.962 | S. cerevisiae deletion strains, locus YLR262C, strain YPT6 (second series), stronger effect = lower value 0.991 | S. cerevisiae deletion strains, locus YLR262C, strain YPT6, stronger effect = lower value 1.19 | S. cerevisiae deletion strains, locus YLR268W, strain sec22, stronger effect = lower value 1.02 | S. cerevisiae deletion strains, locus YLR320W, strain mms22, stronger effect = lower value 0.99 | S. cerevisiae deletion strains, locus YLR330W, strain CHS5, stronger effect = lower value 1.03 | S. cerevisiae deletion strains, locus YLR342W, strain FKS1, stronger effect = lower value 0.977 | S. cerevisiae deletion strains, locus YLR357W, strain rsc2, stronger effect = lower value 0.98 | S. cerevisiae deletion strains, locus YLR370C, strain arc18, stronger effect = lower value 0.98 | S. cerevisiae deletion strains, locus YLR371W, strain rom2, stronger effect = lower value 1.02 | S. cerevisiae deletion strains, locus YLR384C, strain iki3, stronger effect = lower value 0.97 | S. cerevisiae deletion strains, locus YLR418C, strain cdc73, stronger effect = lower value 1.07 | S. cerevisiae deletion strains, locus YML016C, strain PPZ1, stronger effect = lower value 1.03 | S. cerevisiae deletion strains, locus YML032C, strain rad52, stronger effect = lower value 1.01 | S. cerevisiae deletion strains, locus YML120C, strain ndi1, stronger effect = lower value 1 | S. cerevisiae deletion strains, locus YML124C, strain tub3, stronger effect = lower value 0.998 | S. cerevisiae deletion strains, locus YMR058W, strain fet3, stronger effect = lower value 0.968 | S. cerevisiae deletion strains, locus YMR078C, strain ctf18, stronger effect = lower value 0.989 | S. cerevisiae deletion strains, locus YMR125W, strain sto1, stronger effect = lower value 0.943 | S. cerevisiae deletion strains, locus YMR129W, stronger effect = lower value 0.973 | S. cerevisiae deletion strains, locus YMR205C, strain PFK2, stronger effect = lower value 0.987 | S. cerevisiae deletion strains, locus YMR223W, strain ubp8, stronger effect = lower value 1.03 | S. cerevisiae deletion strains, locus YMR231W, strain pep5, stronger effect = lower value 0.978 | S. cerevisiae deletion strains, locus YMR307W, strain GAS1, stronger effect = lower value 1.34 | S. cerevisiae deletion strains, locus YNL067W, strain RPL9B, stronger effect = lower value 1.02 | S. cerevisiae deletion strains, locus YNL071W, strain lat1, stronger effect = lower value 0.975 | S. cerevisiae deletion strains, locus YNL183C, strain NPR1, stronger effect = lower value 0.956 | S. cerevisiae deletion strains, locus YNL209W, strain ssb2, stronger effect = lower value 0.967 | S. cerevisiae deletion strains, locus YNL233W, strain BNI4, stronger effect = lower value 1.07 | S. cerevisiae deletion strains, locus YNL248C, strain rpa49, stronger effect = lower value 0.975 | S. cerevisiae deletion strains, locus YNL250W, strain rad50, stronger effect = lower value 0.999 | S. cerevisiae deletion strains, locus YNL271C, strain bni1, stronger effect = lower value 1.01 | S. cerevisiae deletion strains, locus YNL298W, strain CLA4, stronger effect = lower value 1.01 | S. cerevisiae deletion strains, locus YNL307C, strain MCK1, stronger effect = lower value 0.994 | S. cerevisiae deletion strains, locus YNL322C, strain KRE1 (second series), stronger effect = lower value 0.979 | S. cerevisiae deletion strains, locus YNL322C, strain KRE1, stronger effect = lower value 1.02 | S. cerevisiae deletion strains, locus YNR049C, strain mso1, stronger effect = lower value 0.961 | S. cerevisiae deletion strains, locus YNR052C, strain pop2, stronger effect = lower value 1 | S. cerevisiae deletion strains, locus YOL006C, strain TOP1, stronger effect = lower value 1.37 | S. cerevisiae deletion strains, locus YOL012C, strain htz1 1.2 | S. cerevisiae deletion strains, locus YOL147C, strain pex11, stronger effect = lower value 0.995 | S. cerevisiae deletion strains, locus YOR001W, strain rrp6, stronger effect = lower value 0.961 | S. cerevisiae deletion strains, locus YOR061W, strain CKA2, stronger effect = lower value 1.03 | S. cerevisiae deletion strains, locus YOR069W, strain VPS5, stronger effect = lower value 1.02 | S. cerevisiae deletion strains, locus YOR070C, strain gyp1, stronger effect = lower value 0.982 | S. cerevisiae deletion strains, locus YOR080W, strain dia2, stronger effect = lower value 0.98 | S. cerevisiae deletion strains, locus YOR083W, strain WHI5, stronger effect = lower value 0.958 | S. cerevisiae deletion strains, locus YOR106W, strain vam3, stronger effect = lower value 0.913 | S. cerevisiae deletion strains, locus YOR136W, strain idh2, stronger effect = lower value 1 | S. cerevisiae deletion strains, locus YOR144C, strain elg1, stronger effect = lower value 0.996 | S. cerevisiae deletion strains, locus YOR184W, strain ser1, stronger effect = lower value 1.02 | S. cerevisiae deletion strains, locus YOR231W, strain MKK1, stronger effect = lower value 1.03 | S. cerevisiae deletion strains, locus YOR265W, strain rbl2, stronger effect = lower value 0.993 | S. cerevisiae deletion strains, locus YOR270C, strain vph1, stronger effect = lower value 0.964 | S. cerevisiae deletion strains, locus YOR290C, strain snf2, stronger effect = lower value 0.934 | S. cerevisiae deletion strains, locus YOR316C, strain cot1, stronger effect = lower value 1 | S. cerevisiae deletion strains, locus YPL051W, strain arl3, stronger effect = lower value 1 | S. cerevisiae deletion strains, locus YPL078C, strain atp4, stronger effect = lower value 0.945 | S. cerevisiae deletion strains, locus YPL106C, strain sse1, stronger effect = lower value 0.964 | S. cerevisiae deletion strains, locus YPL240C, strain hsp82, stronger effect = lower value 0.987 | S. cerevisiae deletion strains, locus YPL241C, strain CIN2, stronger effect = lower value 1.02 | S. cerevisiae deletion strains, locus YPL256C, strain CLN2, stronger effect = lower value 0.994 | S. cerevisiae deletion strains, locus YPR119W, strain clb2, stronger effect = lower value 0.988 | S. cerevisiae deletion strains, locus YPR141C, strain kar3, stronger effect = lower value 0.996 | S. cerevisiae deletion strains, locus YPR163C, strain tif3, stronger effect = lower value 1 | S. cerevisiae deletion strains, locus YPR167C, strain met16, stronger effect = lower value 1.01 | S. cerevisiae deletion strains, strain wtn01, stronger effect = lower value 1.01 | S. cerevisiae strains, strain wild type, stronger effect = lower value 1.07

From PubChem BioAssay AID1159580 (chemical genetic matrix, 2015)
